PubChem BioAssay
Active and inactive are the calls of the source.

Tests used:
[1] = E. coli DRC41 culture turbidity changes, primary screen, E. coli filamentation inducer project, strain DRC41, OD650, 48 h (AID 1152);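 note: E. coli MC1000 strain DRC41 lacking acrAB efflux pump and sulA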; conditions: E. coli DRC41 (acrAB sulA), higher = more signal, called active from +8 up or from −8 down
[2] = small-molecule binders of probe aLefty1, primary screen, biochemical, small-molecule microarray, 635/667 nm fluorescence (AID 1153); conditions: higher = more signal;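 note: score merges spot fluorescence with signal-to-noise ratio from the scanned slide images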
[3] = PSAC antagonists in infected red cells, primary screen, cell-based, P. falciparum Indochina, OD700, 1 h (AID 1154); conditions: P. falciparum Indochina infected RBC osmotic lysis, higher = more signal, called active from +8 up or from −8 down
[4] = PSAC antagonists in infected red cells, primary screen, cell-based, P. falciparum Indochina, OD700, 2 h (AID 1155);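 note: lysis reports solute entry through the parasite surface anion channel PSAC; channel blockers reduce lysis of infected cells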; conditions: P. falciparum Indochina infected erythrocytes, osmotic lysis OD700; higher = more signal, called active from +8 up or from −8 down
[5] = osmotic lysis modulators in infected erythrocytes, primary screen, PSAC antagonist project, cell-based, P. falciparum Indochina, OD700, 3 h (AID 1156); conditions: higher = more signal, called active from +8 up or from −8 down
[6] = PSAC antagonists in infected red cells, primary screen, cell-based, P. falciparum Indochina, OD700, 18 h (AID 1157); conditions: P. falciparum Indochina infected erythrocytes, osmotic lysis OD700, 18 h; higher = more signal, called active from +8 up or from −8 down
[7] = modulators of S6 phosphorylation in cells, primary screen, cell-based, A549, cytoblot, luminescence, serum-stimulated (AID 1158); conditions: A549 phospho-S6 cytoblot, 5 h, higher = more signal;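 note: serum-stimulated A549 lung adenocarcinoma cells; signal is phosphorylated S6 detected by cytoblot immunostaining with HRP secondary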
[8] = target: NADPH oxidase 2 (Homo sapiens) (UniProt P04839); assay: NOX2-dependent H2O2 signal modulators, primary screen, NOX inhibitor project, cell-based, HEK293-NOX2, PMA-stimulated, Amplex Red fluorescence (AID 1159); conditions: 45 min, higher = more signal, called active from +8 up or from −8 down; note: test concentration not given here
Chain of NADPH oxidase 2 (Homo sapiens) (P04839 whole entry, looked up): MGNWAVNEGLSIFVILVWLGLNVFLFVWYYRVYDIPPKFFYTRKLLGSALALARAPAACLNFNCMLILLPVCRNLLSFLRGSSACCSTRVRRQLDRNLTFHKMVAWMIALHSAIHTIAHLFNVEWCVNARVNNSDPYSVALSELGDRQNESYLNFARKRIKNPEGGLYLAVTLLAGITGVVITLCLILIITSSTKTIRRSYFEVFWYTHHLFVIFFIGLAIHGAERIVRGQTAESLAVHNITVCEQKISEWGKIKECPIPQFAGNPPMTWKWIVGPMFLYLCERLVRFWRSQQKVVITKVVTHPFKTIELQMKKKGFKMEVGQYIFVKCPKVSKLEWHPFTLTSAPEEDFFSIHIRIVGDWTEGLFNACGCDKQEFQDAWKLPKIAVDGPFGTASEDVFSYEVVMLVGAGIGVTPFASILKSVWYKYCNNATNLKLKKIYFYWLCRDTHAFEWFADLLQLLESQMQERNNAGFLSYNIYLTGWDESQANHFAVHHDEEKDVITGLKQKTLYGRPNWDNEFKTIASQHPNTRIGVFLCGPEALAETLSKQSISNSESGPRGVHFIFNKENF

[9] = target: NADPH oxidase 4 (Homo sapiens) (UniProt Q9NPH5); assay: NOX4-dependent H2O2 signal modulators, primary screen, NOX inhibitor project, cell-based, HEK293-NOX4, tetracycline-induced, Amplex Red fluorescence (AID 1160); conditions: 45 min, higher = more signal, called active from +8 up or from −8 down
Chain of NADPH oxidase 4 (Homo sapiens) (Q9NPH5 whole entry, looked up): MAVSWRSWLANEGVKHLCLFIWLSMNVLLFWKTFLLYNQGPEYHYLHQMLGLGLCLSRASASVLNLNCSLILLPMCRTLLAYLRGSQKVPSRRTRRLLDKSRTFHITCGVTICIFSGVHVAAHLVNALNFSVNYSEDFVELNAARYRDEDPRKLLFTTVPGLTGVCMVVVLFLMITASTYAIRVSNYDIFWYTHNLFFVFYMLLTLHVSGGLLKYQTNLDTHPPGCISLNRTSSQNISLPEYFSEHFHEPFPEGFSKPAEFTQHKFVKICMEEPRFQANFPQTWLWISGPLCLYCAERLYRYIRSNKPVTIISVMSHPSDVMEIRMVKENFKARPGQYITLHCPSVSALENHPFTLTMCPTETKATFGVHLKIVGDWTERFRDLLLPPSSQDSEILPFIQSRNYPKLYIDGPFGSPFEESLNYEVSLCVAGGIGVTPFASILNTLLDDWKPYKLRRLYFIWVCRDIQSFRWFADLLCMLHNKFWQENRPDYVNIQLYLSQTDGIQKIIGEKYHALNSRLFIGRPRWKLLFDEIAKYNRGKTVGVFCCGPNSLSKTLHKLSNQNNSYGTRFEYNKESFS

[10] = target: NADPH oxidase 5 (Homo sapiens) (UniProt Q96PH1); assay: NOX5-dependent H2O2 signal modulators, primary screen, NOX inhibitor project, cell-based, HEK293-NOX5, Amplex Red fluorescence (AID 1161); conditions: HEK293-NOX5, ionomycin, 45 min, higher = more signal
Chain of NADPH oxidase 5 (Homo sapiens) (Q96PH1 whole entry, looked up): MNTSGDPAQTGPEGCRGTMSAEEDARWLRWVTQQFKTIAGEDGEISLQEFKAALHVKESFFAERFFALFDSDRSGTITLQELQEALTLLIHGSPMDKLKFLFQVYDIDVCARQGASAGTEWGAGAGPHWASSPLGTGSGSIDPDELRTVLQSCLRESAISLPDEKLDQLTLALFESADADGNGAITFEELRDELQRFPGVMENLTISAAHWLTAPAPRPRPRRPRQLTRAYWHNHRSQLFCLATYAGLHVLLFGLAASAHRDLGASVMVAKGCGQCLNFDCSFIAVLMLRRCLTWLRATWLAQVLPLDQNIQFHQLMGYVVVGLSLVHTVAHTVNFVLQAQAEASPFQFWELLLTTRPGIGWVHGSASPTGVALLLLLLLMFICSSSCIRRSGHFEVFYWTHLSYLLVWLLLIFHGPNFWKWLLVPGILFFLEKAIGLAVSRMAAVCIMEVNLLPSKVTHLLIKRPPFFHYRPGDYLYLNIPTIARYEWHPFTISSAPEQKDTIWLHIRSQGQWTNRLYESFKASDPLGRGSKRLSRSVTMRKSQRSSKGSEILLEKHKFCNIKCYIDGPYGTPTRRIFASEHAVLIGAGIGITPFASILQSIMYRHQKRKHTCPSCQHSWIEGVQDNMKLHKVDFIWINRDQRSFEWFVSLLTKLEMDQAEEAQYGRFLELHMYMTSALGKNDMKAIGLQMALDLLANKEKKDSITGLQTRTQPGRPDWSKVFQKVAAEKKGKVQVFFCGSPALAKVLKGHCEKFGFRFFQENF

[11] = A549 cell viability effects, profiling panel, calcein-AM fluorescence, 48 h, basal (AID 1162); conditions: higher = more signal; note: test concentration not given here
[12] = adipocyte viability effects, profiling panel, cell-based, 3T3-L1 adipocytes, calcein-AM fluorescence, 48 h, basal (AID 1163); conditions: 3T3-L1 adipocytes viability, higher = more signal; note: test concentration not given here
[13] = HepG2 cell viability effects, profiling panel, calcein-AM fluorescence, 48 h, basal (AID 1164); conditions: higher = more signal; note: test concentration not given here
[14] = MM1S cell viability effects, profiling panel, calcein-AM fluorescence, 48 h, basal (AID 1165); conditions: higher = more signal;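 note: viability of MM1S multiple myeloma cells under basal unstimulated conditions; test concentration not given here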
[15] = basal RPMI8226 viability, no added stimulus, profiling panel, cell-based, calcein-AM fluorescence, 48 h, PK04 Diversity Set (AID 1166); conditions: RPMI8226 myeloma viability, higher = more signal;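 note: cells grown under basal conditions without added stimulus; test concentration not given here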
[16] = basal HepG2 mitochondrial membrane potential changes, profiling panel, cell-based, JC-1 fluorescence, 24 h, 100 nL compound (AID 1167); conditions: higher = more signal; note: test concentration not given here
[17] = basal 3T3-L1 adipocyte mitochondrial potential changes, profiling panel, cell-based, JC-1 fluorescence, 3T3-L1 adipocytes, 24 h, 100 nL compound (AID 1168); conditions: JC-1 mitochondrial fluorescence, higher = more signal, called active from +8 up or from −8 down; note: test concentration not given here
[18] = basal RPMI8226 mitochondrial membrane potential changes, profiling panel, cell-based, JC-1 fluorescence, 24 h, 100 nL compound (AID 1169); conditions: RPMI8226 myeloma, JC-1 mitochondrial potential fluorescence, higher = more signal; note: test concentration not given here
[19] = basal MM1S mitochondrial membrane potential changes, profiling panel, cell-based, JC-1 fluorescence, 24 h, 100 nL compound (AID 1170); conditions: higher = more signal; note: test concentration not given here
[20] = A549 lung cancer cell viability effects, profiling panel, resazurin fluorescence, 24 h, PK04 Diversity Set (AID 1171); conditions: higher = more signal, called active from +8 up or from −8 down; note: test concentration not given here

| SMILES | z-score [1] | composite z-score [2] | z-score [3] | z-score [4] | z-score [5] | z-score [6] | z-score [7] | z-score [8] | z-score [9] | z-score [10] | z-score [11] | z-score [12] | z-score [13] | z-score [14] | z-score [15] | z-score [16] | z-score [17] | z-score [18] | z-score [19] | z-score [20] |
| --- | --- | --- | --- | --- | --- | --- | --- | --- | --- | --- | --- | --- | --- | --- | --- | --- | --- | --- | --- | --- |
| CC(C)N1CC=CC23O[C@@H]4C=CCCOC(=O)C4[C@H]2C(=O)N(CCCCCCO)[C@@H]3C1=O (stereo not given in full) | 0.383 (inactive) | -0.007 | 0.156 (inactive) | 0.405 (inactive) | 0.799 (inactive) | 0.647 (inactive) | 0.342 | 0.584 (inactive) | -0.185 (inactive) | 1.52 | 0.647 | -0.505 | 0.677 | 0.585 | 0.788 | 0.614 | 0.294 (inactive) | 0.936 | -0.768 | 0.711 (inactive) |
| COc1cccc([C@H]2Oc3ccc(OC)cc3C(=NOC(C)CN3CCCc4nc(C)c(C)cc43)[C@@H]2O)c1 (stereo not given in full) | -0.304 (inactive) | 0.0809 | 2.47 (inactive) | 0.542 (inactive) | 0.714 (inactive) | 0.465 (inactive) | -0.912 | -1.12 (inactive) | -0.807 (inactive) | 1.57 | -0.0217 | -0.529 | 0.778 | 0.296 | -0.627 | 0.0313 | -1.29 (inactive) | 0.239 | -0.947 | -0.455 (inactive) |
| CC(=O)OC[C@H]1O[C@H](CCON=C[C@@H](C)[C@H](OCc2ccccc2)C(C)C)C=C[C@@H]1OC(C)=O | -2.02 (inactive) | -0.313 | 1.25 (inactive) | 0.412 (inactive) | 1.01 (inactive) | 0.367 (inactive) | -0.297 | -0.953 (inactive) | -0.218 (inactive) | -2.17 | -0.606 | -0.52 | -0.737 | -0.09 | -0.5 | -1.26 | -0.801 (inactive) | -0.0185 | 0.0314 | 0.0793 (inactive) |
| O=C1C[C@@H](O)[C@@H](O)[C@@H]2[C@@H]3C(=O)N(c4ccc(F)cc4F)C(=O)[C@@H]3CC[C@@H]12 | -0.349 (inactive) | -0.101 | -0.571 (inactive) | -0.0709 (inactive) | -0.659 (inactive) | -0.408 (inactive) | -0.0159 | -2.64 (inactive) | 0.473 (inactive) | -0.457 | -0.294 | -0.0367 | 0.644 | -0.701 | -0.709 | -0.56 | -0.597 (inactive) | -0.28 | 0.959 | 0.824 (inactive) |
| O=C(NN=C1C[C@@H](O)[C@@H](O)[C@@H]2[C@@H]3C(=O)N(c4cccc(Oc5ccccc5)c4)C(=O)[C@@H]3CC[C@H]12)OCc1ccccc1 | -0.155 (inactive) | 0.0406 | 2.26 (inactive) | 1.1 (inactive) | 2.32 (inactive) | 0.527 (inactive) | -0.738 | 1.25 (inactive) | 0.056 (inactive) | 0.825 | -0.207 | -0.205 | -0.943 | 0.693 | -0.363 | 0.559 | -1.15 (inactive) | 0.0901 | -0.0387 | -0.103 (inactive) |
| COCCCNC(=O)[C@@]1(Sc2ccc(C)cc2)CC(=O)N(Cc2ccccc2)[C@@H]1c1ccc(CO)cc1I | 0.613 (inactive) | 0.337 | 4.55 (inactive) | 0.831 (inactive) | 0.533 (inactive) | 0.377 (inactive) | 0.505 | 1.26 (inactive) | -0.666 (inactive) | 1.26 | 1.17 | 0.422 | 0.264 | -2.37 | -1.94 | 0.735 | -0.253 (inactive) | -0.617 | -1.47 | 0.491 (inactive) |
| Cc1ccc(S[C@]2(C(=O)NCC(F)(F)F)CC(=O)N(Cc3ccccc3Cl)[C@@H]2c2ccc(CO)cc2I)cc1 | 0.973 (inactive) | 0.051 | 5.02 (inactive) | 0.898 (inactive) | 0.276 (inactive) | 0.524 (inactive) | -0.35 | 0.861 (inactive) | -1.67 (inactive) | 0.799 | -1.08 | -0.798 | 0.995 | -2.24 | -2.67 | 0.627 | -0.541 (inactive) | -0.566 | -1.18 | 0.318 (inactive) |
| N#Cc1ccc(NN2C(C(O)c3cc(C(F)(F)F)cc(C(F)(F)F)c3)C=CC3C(=O)N(c4ccccc4)C(=O)C32)cc1 (stereo not given) | -1.54 (inactive) | 0.0971 | 4.78 (inactive) | 2.32 (inactive) | -3.13 (inactive) | 1.54 (inactive) | -1.07 | -1.19 (inactive) | -3.23 (inactive) | -1.4 | -0.676 | -0.461 | -1.22 | -1.45 | -3.8 | -2.78 | -0.189 (inactive) | -0.754 | 0.0337 | -0.557 (inactive) |
